Measured values from PubChem BioAssay (NCI).
The panel holds about 83,000 compounds, 20% with a hit somewhere; the sample as a whole holds those more often.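 A percent growth of 40 corresponds to 60% growth inhibition; 0 means no net growth; -100 means all cells died. Active threshold: below 10.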 A number with no mark means an inactive call. Calls of active or inactive are those of the source.

Assays:
Test in all cases: NCI-60 one-dose screen, 48 h (100 = growth as untreated, 0 = no growth, -100 = all killed)
Conditions in all cases: 10 µM unless noted
SK-MEL-2 melanoma = test system: SK-MEL-2 melanoma
EKVX NSCLC = test system: EKVX NSCLC
UO-31 renal = test system: UO-31 renal
TK-10 renal = test system: TK-10 renal
ACHN renal = test system: ACHN renal
CAKI-1 renal = test system: CAKI-1 renal
A498 renal = test system: A498 renal
CCRF-CEM leukemia = test system: CCRF-CEM leukemia
MOLT-4 leukemia = test system: MOLT-4 leukemia
SR leukemia = test system: SR leukemia
RPMI-8226 leukemia = test system: RPMI-8226 leukemia
OVCAR-8 ovarian = test system: OVCAR-8 ovarian
OVCAR-5 ovarian = test system: OVCAR-5 ovarian
OVCAR-4 ovarian = test system: OVCAR-4 ovarian
SK-OV-3 ovarian = test system: SK-OV-3 ovarian
IGROV1 ovarian = test system: IGROV1 ovarian
OVCAR-3 ovarian = test system: OVCAR-3 ovarian
HS 578T breast = test system: HS 578T breast
NCI/ADR-RES ovarian = test system: NCI/ADR-RES ovarian
SN12C renal = test system: SN12C renal

| SMILES | growth (SK-MEL-2 melanoma) | growth (EKVX NSCLC) | growth (UO-31 renal) | growth (TK-10 renal) | growth (ACHN renal) | growth (CAKI-1 renal) | growth (A498 renal) | growth (CCRF-CEM leukemia) | growth (MOLT-4 leukemia) | growth (SR leukemia) | growth (RPMI-8226 leukemia) | growth (OVCAR-8 ovarian) | growth (OVCAR-5 ovarian) | growth (OVCAR-4 ovarian) | growth (SK-OV-3 ovarian) | growth (IGROV1 ovarian) | growth (OVCAR-3 ovarian) | growth (HS 578T breast) | growth (NCI/ADR-RES ovarian) | growth (SN12C renal) |
| --- | --- | --- | --- | --- | --- | --- | --- | --- | --- | --- | --- | --- | --- | --- | --- | --- | --- | --- | --- | --- |
| Cc1ccc2oc(=O)cc(C3c4ccc([nH]4)C(c4cc(=O)oc5ccc(C)cc45)c4ccc([nH]4)C(c4cc(=O)oc5ccc(C)cc45)c4ccc([nH]4)C(c4cc(=O)oc5ccc(C)cc45)c4ccc3[nH]4)c2c1 (stereo unspecified) | -73.1% (active) | -19.3% (active) | -24.7% (active) | -22.2% (active) | -18.6% (active) | -13.6% (active) | -81.1% (active) | -18% (active) | -22.4% (active) | -36.5% (active) | -21.3% (active) | -47.8% (active) | -11.7% (active) | -6.02% (active) | -30.7% (active) | -20.1% (active) | -65% (active) | -37% (active) | -25% (active) | – |
| OCCN1CCN(c2nc(Nc3ccc(-c4nc5ccccc5[nH]4)cc3)c3cn[nH]c3n2)CC1 | -83.6% (active) | -80.4% (active) | -89.4% (active) | -97.2% (active) | -85.3% (active) | -97.3% (active) | -78.8% (active) | -73.9% (active) | -79.6% (active) | -61.1% (active) | -48.5% (active) | -91% (active) | -76.2% (active) | -74.6% (active) | -95.9% (active) | -78% (active) | -82.3% (active) | -47% (active) | -77.3% (active) | – |
| NC(=NCCCOc1ccc(Cl)cc1)Nc1ccc(Cl)cc1 | 24.1% | 44.4% | 37% | 45.8% | 2.74% (active) | 19.3% | -12% (active) | 6.02% (active) | 4.83% (active) | 4.92% (active) | 15.1% | 60.4% | 30.5% | 26.4% | 69.2% | 8.71% (active) | 54.3% | 41.5% | 53.1% | – |
| O=c1cc(CSc2nnc(SCc3cc(=O)oc4c3ccc3ccccc34)o2)c2ccc3ccccc3c2o1 | 87.8% | 94.7% | 81.2% | 98.8% | 102% | 97.4% | 98.9% | 105% | 98% | 91.7% | 99.8% | 94.1% | 99.7% | 111% | 98.8% | 94.9% | – | 94.2% | 94.4% | – |
| OCCNc1nccc(N2CCN(c3ccnc4cc(Cl)ccc34)CC2)n1 | 84.1% | – | 47.7% | 94.4% | 92.5% | 77% | 15.5% | 66.5% | 52.4% | 17.4% | 89.3% | 94.6% | 102% | 77.5% | 85.2% | 55.7% | 81.1% | 92.1% | – | 84.5% |
| Cc1cc(N2CCN(c3ccnc4cc(Cl)ccc34)CC2)nc(N2CCOCC2)n1 | 105% | – | 44.7% | 89.9% | 86.1% | 85.9% | 37.2% | 92.3% | 66.7% | 80.8% | 59% | 96.2% | 108% | 77.8% | 88.3% | 97.7% | 85.9% | 95.7% | – | 86% |
| Cc1nn(-c2ccc(F)cc2)c2ncnc(Oc3ccc(NC(=O)Nc4ccc(Cl)c(C(F)(F)F)c4)cc3)c12 | – | 105% | 100% | 104% | 102% | 95.3% | 99.2% | 102% | 104% | 110% | 98.7% | 96.5% | 99.3% | 110% | 92.6% | 102% | 114% | 91% | 98.5% | 95.1% |
| Cc1cc(N2CCN(c3ccnc4cc(Cl)ccc34)CC2)nc(NC2CCCCC2)n1 | 33.1% | – | 6.25% (active) | 48.8% | 40.6% | 37.7% | – | 1.71% (active) | -14.9% (active) | -24% (active) | -37.5% (active) | 60.3% | 66.8% | 33.2% | 56.3% | 18.6% | 38.2% | 57.9% | – | 47.2% |
| CC(=O)O[C@H]1[C@@H]2OC(=O)C(CSc3ccccc3)[C@@H]2C[C@H]2O[C@]2(C)CC/C=C(\C)CCC[C@@H]1C (stereo partly specified) | 35.6% | – | 11.7% | -5.98% (active) | 33.5% | 2.92% (active) | 116% | 52.4% | 22.7% | 58.2% | 51.6% | 28.7% | 83.6% | 34.3% | 103% | – | -9.73% (active) | 69.6% | 29.6% | 31.6% |
| C=C1c2nc3ccccc3n2C=C(c2ccc(Cl)cc2)N1Cc1ccc(OC)cc1 | – | 71.3% | 52.2% | 138% | 89.5% | 85.7% | 90.5% | 86.3% | 64.8% | -2.2% (active) | 30.9% | 91.1% | 72.1% | 71.6% | 85.8% | 55.2% | 85.4% | 104% | 62.7% | 92.2% |
| O=C1c2cc3c(cc2-c2c1c1ccc(F)cc1c(=O)n2C[C@H](O)[C@@H](O)[C@H](O)CO)OCO3 | – | 13% | -21.3% (active) | -0.938% (active) | -42.9% (active) | -7.09% (active) | -78.8% (active) | 5.88% (active) | -6.28% (active) | 0.151% (active) | -0.286% (active) | 0.0181% (active) | – | 15.4% | -20.8% (active) | 17.7% | -20.3% (active) | 0.229% (active) | 4.78% (active) | 4.69% (active) |
| CS(=O)(=O)c1ccc(-n2nc(-c3ccc(Br)cc3)c3ccccc3c2=O)cc1 | 107% | – | 67.9% | 105% | 95.9% | 98.7% | 81.3% | 97.1% | 94% | 110% | 99.8% | 100% | 108% | 97.8% | 94.3% | 109% | 102% | 100% | – | 102% |
| O=C1C=CC(=O)N1c1ccc2c(c1)Cc1cc(F)ccc1-2 | 107% | – | 80.6% | – | 92.6% | – | – | 65.2% | 43.7% | 70.6% | 28.2% | 99.4% | 93.5% | 83.3% | 103% | 94% | 115% | 97.8% | 105% | 94.6% |
| CC(O)CN1CC(O)=C(c2nc3ccccc3s2)C1=N (stereo unspecified) | – | 108% | 90.3% | 131% | 228% | 101% | 116% | 97.4% | 103% | 93.1% | 101% | 116% | 93.9% | 106% | 113% | 99% | 117% | 104% | 85.1% | 103% |
| Nc1ccc(-c2cc3c(NCc4ccccc4)ncnc3s2)cc1 | – | 57.9% | 58.5% | 50.2% | 52.7% | 63.1% | 52.6% | 81.9% | 83.7% | 81.5% | 62.6% | 94% | 77% | 60.6% | 102% | 49.9% | 80% | 86.5% | 80.7% | 72.6% |
| COc1cc(-c2nc3ccccc3[nH]2)ccc1OCC(=O)N=Nc1c(O)[nH]c2ccc(Cl)cc12 | -47.4% (active) | – | 104% | -7.25% (active) | 31.4% | -66.4% (active) | 81.8% | -46.7% (active) | -45.1% (active) | -26.4% (active) | -39.4% (active) | -70.4% (active) | -26.4% (active) | -92.6% (active) | -13.3% (active) | -53.1% (active) | -97.7% (active) | -60% (active) | 89.7% | -73.4% (active) |
| c1ccc(-c2cc3n4c(-c5ccccc5)nn(-c5ccccc5)c4cnc-3n2)cc1 | 72.6% | – | 60.7% | 24.5% | 68.2% | 59.5% | 78.1% | 86.4% | 88.9% | 113% | 84.5% | 58.1% | 92.3% | 43.5% | 63.8% | – | 60.3% | 31.6% | 84.4% | 62.6% |
| O=C1c2ccccc2C(=O)c2c(N=Nc3[nH]c(=S)[nH]c3O)cccc21 | – | 41.6% | 26.9% | 54.1% | 41.4% | 20.6% | -6.1% (active) | 14.1% | 16% | 24.5% | -2.62% (active) | 30.3% | 49.8% | 58.9% | 30.6% | 27% | – | 5.86% (active) | 50% | 35.3% |
| CON1C(=O)CC[C@]2(C)[C@H]3CC[C@@H]4C([C@@]5(C)CCC(=O)O5)CC[C@@]4(C)[C@]3(C)CC[C@H]2C1(C)C (stereo partly specified) | – | 93.3% | 94.4% | 97.8% | 96.6% | 75.7% | 99.6% | 96.9% | 90.6% | – | 98.6% | 102% | 98.4% | 92.8% | 104% | 111% | 110% | 101% | 97.1% | 95.2% |
| CN(C)CCCNc1c2ccccc2nc2ccccc12 | 99.9% | – | 103% | 81.6% | 100% | 106% | 102% | 86.9% | 83.3% | 86.9% | 100% | 92% | 97.9% | 87.4% | 95.8% | 97.5% | 103% | 75.7% | – | 95.8% |
| COc1cccc2c1C(=O)c1c(O)c3c(c(O)c1C2=O)C[C@](O)(C(=O)CO)C[C@H]3O[C@@H]1C[C@@H](NC(=O)CCCN(C)C2(c3ccc(F)cc3)CC3CCC2C3)[C@H](O)[C@@H](C)O1 (stereo partly specified) | 47.1% | -46.3% (active) | 71.7% | – | -86% (active) | 61.9% | 52.5% | -29% (active) | -37% (active) | -60.2% (active) | -41% (active) | -43.1% (active) | -48.3% (active) | -68.9% (active) | 84.4% | 55.2% | -84.8% (active) | 51.2% | 82.4% | – |
| COc1ccc(Nc2cc(C)nc(N3CCN(c4ccnc5cc(Cl)ccc45)CC3)n2)cc1 | 48% | – | -0.534% (active) | 46.8% | 41.5% | 35.1% | -1.56% (active) | 16% | 11.1% | -4.15% (active) | 16.2% | 53.6% | 73.4% | 36.6% | 51% | -11% (active) | 6.63% (active) | 71.1% | – | 40.9% |
